“And” between values parts separate entries of the source, which are not always exact repeats. Equal values may be shown once. The source holds several records for some structures; these can differ, active in one and inactive in another. The source made the active and inactive calls. The calls were made as follows: active = hit-call score of the fitted dose curve at least 0.9, where 1 is the maximum; inactive = score below 0.9.

Read-out in this test: Monocyte Chemoattractant Protein-1 (MCP1), CCL2 (gene 6347)
Description: BSK_hDFCGF_MCP1: BioMAP Diversity Plus: hDFCGF Assay for Monocyte Chemoattractant Protein-1 (MCP1) Biomarker Activity (AID 2284285). The conditions noted are these: primary human foreskin fibroblasts. As to the method:
BSK_hDFCGF is a cell-based, multiplexed-readout assay that uses foreskin fibroblast, a human skin primary cell, with measurements taken at 24 hours after chemical dosing in a 96-well plate.BSK_hDFCGF_MCP1 is an assay component measured in the BSK_hDFCGF assay. It measures MCP-1 antibody related to regulation of gene expression using ELISA technology.Data from the assay component BSK_hDFCGF_MCP1 was analyzed at the endpoint, BSK_hDFCGF_MCP1, in the positive analysis fitting direction relative to DMSO as the negative control and baseline of activity. Using a type of binding reporter, gain or loss-of-signal activity can be used to understand protein changes. To generalize the intended target to other relatable targets, this assay endpoint is annotated to the 'cytokine' intended target family, where the subfamily is 'chemotactic factor'.
The levels of cell surface (or secreted, indicated by the prefix "s") biomarker endpoints were measured by ELISA. Overt cytotoxicity to cells in confluent adherent cultures (all systems other than the BT system) was assessed by measuring total protein levels using sulforhodamine B (SRB) staining in parallel cultures at the time of biomarker measurements, indicated as SRB endpoints. For proliferation assays for adherent cell types, individual cell types are cultured at sub-confluence and relative cell numbers quantified by SRB staining at time points optimized for each system (48 h: 3C and CASM3C systems; 72 h: BT and HDF3CGF systems; 96 h: SAg system). SRB was performed by staining cells with 0.1% SRB after fixation with 10% TCA and reading wells at 560 nm.Viability and proliferation of PBMC (T cells) was quantified by Alamar Blue reduction for the SAg and BT systems. For PBMC viability (referred to as PBMC Cytotoxicity within the assay endpoint names), cells were plated (75,000/well in a 96-well plate) and then chemical samples added for 1 h before addition of activators, SEB and TSST-1 (20 ng/mL final concentration each). Cells were incubated for 90 h. Then, Alamar Blue (20 uL/well) (Invitrogen, Cat DAL1100) was added for 6 h, and the plates were read with a fluorescence microplate reader at 546/580 nm (excitation/emission). For PBMC proliferation, cells were plated and activated as above but incubated for only 16 h prior to addition of Alamar Blue. Plates were read after 6 h.
Turning to `Cc1c(C(N)=O)cc([N+](=O)[O-])cc1[N+](=O)[O-]`, the result was inactive.
Broadly, the AC50 is the concentration at which the activity in the assay is half-maximal. For the compound `CCCCC(CC)COC(=O)C=Cc1ccc(OC)cc1` (stereo unspecified), the result was inactive and the AC50 was 8.08 µM (active).
As for `C1CN(CCOCCN2CCOCC2)CCO1`, the result was inactive.
Regarding `CC(C)C1OCCN1CCOC(=O)NCCCCCCNC(=O)OCCN1CCOC1C(C)C` (stereo unspecified), the AC50 was 0.149 µM (active) and the outcome was inactive.
For `COc1cc(CNC(=O)CCCC/C=C/C(C)C)ccc1O`, the AC50 is 0.508 µM (active) and the outcome was inactive.
For the compound `COc1ccccc1Oc1c(NS(=O)(=O)c2ccc(C(C)(C)C)cc2)nc(-c2ncccn2)nc1OCCO`, the outcome was inactive.
Turning to `OC(C(F)(F)F)(C(F)(F)F)C(O)(C(F)(F)F)C(F)(F)F`, the half-maximal activity concentration (AC50) is 7.94 µM (active) and the outcome was inactive.
With `CN(C)Cc1cc(C(C)(C)C)c(O)c(C(C)(C)C)c1`, the outcome was inactive.
For the compound `CCC[Si](OC(C)=O)(OC(C)=O)OC(C)=O`, the result was inactive.
For `CC[N+](CC)(CC(=O)Nc1c(C)cccc1C)Cc1ccccc1` (tested in a mixture with another compound), the result was inactive.
As for `O=[N+]([O-])c1cc(S(=O)(=O)Nc2ccccc2)ccc1Nc1ccccc1`, the AC50 is 30.8 µM (active) and 29.7 µM (active).
With `COc1ccc(C(=O)c2ccccc2O)c(O)c1`, the outcome was inactive.

The record behind these values is PubChem BioAssay (EPA / NIEHS).
